Assay [1] can be described thus: Wnt pathway potentiators raising nuclear beta-catenin – imaging, WNT3A-conditioned medium, mouse C2C12, NPC library, primary screen (AID 1117326; in the data active means nuclear beta-catenin stimulation mostly above about 4.2%, no sharp cut-off; inactive means mostly below about 10%; further: reference of the scale not given here). The following applies: stronger effect = higher value.
Assay [2] is described as follows: stimulators of insulin release from INS-1E, primary screen, cell-based, 5 mM glucose, NPC library (AID 1117329;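 active means compound raises insulin release from rat beta cells at 5 mM glucose, no numeric limit stated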; further: reference of the scale not given here). The following applies: rat INS-1E insulin secretion, at 10 µM, stronger effect = higher value.
Assay [3] is described as follows: growth inhibition of GSK3B-pretreated HCT116 cells – cell-based, CellTiter-Glo, 0.2 to 20 µM (AID 1117336). The following applies: HCT116 viability after GSK3B inhibitor, at 20 µM, stronger effect = higher value.
Assay [4] can be described thus: inhibition of endothelial tube formation, primary screen, imaging, VEGF stimulated, CD31 staining, tube area, NPC library (AID 1117340;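 active means compound that reduces growth-factor-driven endothelial tube area in a mixed cell culture, no cutoff stated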). The conditions noted are these: VEGF-stimulated ADSC/ECFC co-culture, at 10 µM, stronger effect = higher value.
A short description of assay [5]: GLP1 release stimulators, primary, NCI-H716, NPC library (AID 1117341;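 active means compound raises GLP1 secretion from the human gut endocrine cells, with no numeric limit stated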; further: reference of the scale not given here). The conditions noted are these: NCI-H716 cells, at 10 µM, stronger effect = higher value.
Assay [6] in a line: HCT116 colon cancer cell growth inhibition, primary screen, CellTiter-Glo luminescence, NPC library (AID 1117342;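 active means compounds that lower survival of HCT116 colon cancer cells in the luminescence readout, no numeric limit stated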). The conditions noted are these: at 20 µM (top of the series).
A short description of assay [7]: reduced SW480 viability measured with CellTiter-Glo, NPC library, primary (AID 1117343;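 active means compounds that lower viability of the colon cancer cells in the luminescence readout, with no numeric limit stated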). The following applies: CellTiter-Glo luminescence; at 20 µM (top of the series).
Assay [8] in a line: NPC library primary testing for decreased DLD-1 cell viability via CellTiter-Glo (AID 1117346;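 active means compounds that lower survival of DLD-1 colon cancer cells in the luminescence readout, no cutoff given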). The conditions noted are these: DLD-1 viability, CellTiter-Glo luminescence; at 20 µM (top of the series).

Several values for one entry are separate records, joined by “and”; a condition that tells them apart may be missing. Equal entries are not always repeated. Where a structure was tested more than once in an assay, its records may differ in their call. Activity calls are given as the source filed them.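 How the source made its calls, unless noted: active means compounds lowering colon cancer cell viability after pretreatment blocking the GSK3B kinase; inactive means the rest.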

On to `COc1cc([C@@H]2c3cc4c(cc3[C@@H](O[C@@H]3O[C@@H]5CO[C@@H](C)O[C@@H]5[C@H](O)[C@@H]3O)[C@H]3COC(=O)[C@H]23)OCO4)cc(OC)c1O`, for which the nuclear beta-catenin stimulation in assay [1] (at 10 µM) is 44.6% (active); in assay [1] (stimulation, at 2 µM), 18.8%. Moreover, in assay [2], the insulin secretion stimulation is 1.2% (inactive). Moreover, the viability decrease in assay [3] was 21.9% (inactive). Further, the tube area decrease in assay [4] was 104% (active). The GLP1 secretion stimulation in assay [5] was 0.6% (inactive). Also, the inhibition of viability in assay [6] is 53.9% (active). The viability decrease (inhibition) in assay [7] is 73.1% (active); in assay [8], 49.6% (inactive).

Consider `O=C(CCCCCCCCC#CI)Oc1ccccc1`, for which the nuclear beta-catenin stimulation in assay [1] (at 10 µM) is 3% (inactive); in assay [1] (stimulation, at 2 µM), 0.2%. Also, the insulin secretion stimulation in assay [2] is -1.7% (inactive). Also, the viability decrease in assay [3] was 56% (active). In addition, the tube area decrease in assay [4] was 13% (inactive). Also, the GLP1 secretion stimulation in assay [5] is 0.3% (inactive). For the same molecule, in assay [6], the inhibition of viability was -7.3% (inactive). For the same molecule, the viability decrease (inhibition) in assay [7] is 68.3% (active); in assay [8], 63.9% (active).

`N#CCC(=O)NN`: the nuclear beta-catenin stimulation was 0.4% (inactive) in assay [1] (at 10 µM) and 2.7% in assay [1] (stimulation, at 2 µM). In assay [2], the insulin secretion stimulation was -0.7% (inactive). Besides, the viability decrease in assay [3] was 4.45% (inactive). Moreover, the tube area decrease in assay [4] is 0.1% (inactive). Besides, the GLP1 secretion stimulation in assay [5] is -0.8% (inactive). Further, the inhibition of viability in assay [6] was 1.9% (inactive). For the same molecule, the values for the viability decrease (inhibition) in assay [7] and in assay [8] were 13.4% (inactive) and 4.5% (inactive), respectively.

As to `OC[C@@H](O)[C@H](O)[C@H](O)[C@@H](O)CO`, the nuclear beta-catenin stimulation was 0.7% (inactive) and 2.5% (inactive) in assay [1] (at 10 µM); -0.3% and 1% in assay [1] (stimulation, at 2 µM). Moreover, the insulin secretion stimulation in assay [2] is 0.1% (inactive) and 1.8% (inactive). The viability decrease in assay [3] is -25.2% (inactive) and 11.4% (inactive). Besides, in assay [4], the tube area decrease was 3.7% (inactive) and 50.5% (active). Also, the GLP1 secretion stimulation in assay [5] was 0.3% (inactive) and -1.2% (inactive). Besides, the inhibition of viability in assay [6] was -3.33% (inactive) and -2.5% (inactive). Besides, the viability decrease (inhibition) is 4.1% (inactive) and 1.5% (inactive) in assay [7]; -1.5% (inactive) and -4.9% (inactive) in assay [8].

Take `O=C(OCC1(COC(=O)c2cccnc2)CCCC(COC(=O)c2cccnc2)(COC(=O)c2cccnc2)C1O)c1cccnc1`: the nuclear beta-catenin stimulation was -1.3% (inactive) in assay [1] (at 10 µM) and -0.2% in assay [1] (stimulation, at 2 µM). Also, in assay [2], the insulin secretion stimulation was 7.7% (inactive). Moreover, the viability decrease in assay [3] is -3.6% (inactive). Also, in assay [4], the tube area decrease was -7.3% (inactive). The GLP1 secretion stimulation in assay [5] is -3.3% (inactive). The inhibition of viability in assay [6] was 9.9% (inactive). In addition, the viability decrease (inhibition) in assay [7] and in assay [8] was -3.1% (inactive) in each case.

For `CN(C)C(=S)SC(=S)N(C)C`, the nuclear beta-catenin stimulation was 31.6% (inactive) in assay [1] (at 10 µM) and 11.3% in assay [1] (stimulation, at 2 µM). Also, the insulin secretion stimulation in assay [2] was -0.3% (inactive). Also, the viability decrease in assay [3] was -6.55% (inactive). Further, the tube area decrease in assay [4] is -36.6% (inactive). Also, in assay [5], the GLP1 secretion stimulation is 4.1% (inactive). Moreover, the inhibition of viability in assay [6] was 11.5% (inactive). Also, the viability decrease (inhibition) is 35.3% (inactive) in assay [7] and 0.2% (inactive) in assay [8].

In the case of `CC(=O)O[C@@H]1C(=O)O[C@@H]2[C@H]1OC(=O)[C@@H]2OC(C)=O`, the nuclear beta-catenin stimulation in assay [1] (at 10 µM) was 0.6% (inactive); in assay [1] (stimulation, at 2 µM) it was -1.1%. In addition, the insulin secretion stimulation in assay [2] was 2.4% (inactive). In addition, the viability decrease in assay [3] was 19.5% (inactive). Moreover, the tube area decrease in assay [4] is -1% (inactive). Besides, the GLP1 secretion stimulation in assay [5] was -3.4% (inactive). For the same molecule, the inhibition of viability in assay [6] was 22.9% (inactive). Further, the viability decrease (inhibition) is 18.7% (inactive) in assay [7] and 4.6% (inactive) in assay [8].

In the case of `O=S1(=O)OC(c2ccc(O)cc2)(c2ccc(O)cc2)c2ccccc21`, the nuclear beta-catenin stimulation in assay [1] (at 10 µM) was 0.1% (inactive); in assay [1] (stimulation, at 2 µM), -1.3%. In addition, the insulin secretion stimulation in assay [2] is 0.55% (inactive). The viability decrease in assay [3] was 12.4% (inactive). Besides, the tube area decrease in assay [4] was 2.5% (inactive). For the same molecule, the GLP1 secretion stimulation in assay [5] is -0.4% (inactive). Besides, the inhibition of viability in assay [6] is 38.7% (inactive). The viability decrease (inhibition) in assay [7] was -9.3% (inactive); in assay [8], 42.9% (inactive).

With `COc1cc2c(cc1OC)CN(C(=O)[C@H](C)N[C@@H](CCc1ccccc1)C(=O)O)[C@H](C(=O)O)C2`, the nuclear beta-catenin stimulation in assay [1] (at 10 µM) was -0.2% (inactive); in assay [1] (stimulation, at 2 µM), -2.5%. For the same molecule, in assay [2], the insulin secretion stimulation is 0.4% (inactive). Also, in assay [3], the viability decrease was -9.2% (inactive). For the same molecule, the tube area decrease in assay [4] was 14.8% (inactive). Also, the GLP1 secretion stimulation in assay [5] is -1.8% (inactive). In assay [6], the inhibition of viability is 7.6% (inactive). Further, the viability decrease (inhibition) is -3.9% (inactive) in assay [7] and -16.7% (inactive) in assay [8].

As to `O=C(O)C1CSC(C(=O)O)N1` (centres undefined), the nuclear beta-catenin stimulation in assay [1] (at 10 µM) is 0.7% (inactive); in assay [1] (stimulation, at 2 µM), 1.2%. For the same molecule, in assay [2], the insulin secretion stimulation was -0.4% (inactive). Besides, in assay [3], the viability decrease is -6.8% (inactive). In addition, the tube area decrease in assay [4] was -2.5% (inactive). Moreover, in assay [5], the GLP1 secretion stimulation was -3.3% (inactive). Also, the inhibition of viability in assay [6] was 2.5% (inactive). Moreover, the viability decrease (inhibition) in assay [7] was 4% (inactive); in assay [8] it was -8.7% (inactive).

Turning to `CC(C)(C)CC(C)(C)c1ccc(O)c(-n2nc3ccccc3n2)c1`, the nuclear beta-catenin stimulation in assay [1] (at 10 µM) was 1.5% (inactive); in assay [1] (stimulation, at 2 µM), 1.1%. Further, the insulin secretion stimulation in assay [2] is -1% (inactive). The viability decrease in assay [3] is 13.1% (inactive). Further, the tube area decrease in assay [4] was 23.9% (inactive). The GLP1 secretion stimulation in assay [5] is -1.5% (inactive). Also, in assay [6], the inhibition of viability is -8.9% (inactive). Moreover, the viability decrease (inhibition) is 82.6% (active) in assay [7] and 22.1% (inactive) in assay [8].

Turning to `CO[C@@H]1[C@@H](OC)[C@H](C)[C@@](O)(CC(=O)O)O[C@H]1[C@H](C)[C@H]1O[C@@]2(CC[C@@](C)([C@H]3CC[C@@](C)([C@@H]4O[C@@H]([C@H]5O[C@](C)(O)[C@H](C)C[C@@H]5C)C[C@@H]4OC4C[C@H](OC)[C@@H](OC)[C@H](C)O4)O3)O2)C[C@H](O)[C@H]1C` (some centres undefined), the nuclear beta-catenin stimulation is -1.1% (inactive) in assay [1] (at 10 µM) and 10.6% in assay [1] (stimulation, at 2 µM). In addition, in assay [2], the insulin secretion stimulation was 5.4% (inactive). Besides, the viability decrease in assay [3] is 79.8% (active). Moreover, in assay [4], the tube area decrease is 111% (active). The GLP1 secretion stimulation in assay [5] is 15% (inactive). The inhibition of viability in assay [6] is 66.7% (active). The viability decrease (inhibition) was 128% (active) in assay [7] and 96.7% (active) in assay [8].

Regarding `NCCNc1ccc(NCCN)c2c1C(=O)c1ccncc1C2=O`, the nuclear beta-catenin stimulation in assay [1] (at 10 µM) is 22.6% (inactive); in assay [1] (stimulation, at 2 µM), 8.9%. Besides, in assay [2], the insulin secretion stimulation is -0.4% (inactive). In addition, in assay [3], the viability decrease was 67.3% (active). Besides, in assay [4], the tube area decrease is 91.4% (active). The GLP1 secretion stimulation in assay [5] is -4.8% (inactive). Besides, the inhibition of viability in assay [6] was 47% (inactive). Besides, the viability decrease (inhibition) is 1.2% (inactive) in assay [7] and 14.7% (inactive) in assay [8].

For the molecule `O=c1[nH]sc2cc(Cl)ccc12`, the nuclear beta-catenin stimulation in assay [1] (at 10 µM) is 15.5% (inactive); in assay [1] (stimulation, at 2 µM) it was 7.8%. Further, the insulin secretion stimulation in assay [2] is -2.7% (inactive). In assay [3], the viability decrease was 58.1% (active). Moreover, the tube area decrease in assay [4] was 89.7% (active). In addition, the GLP1 secretion stimulation in assay [5] is 45% (active). The inhibition of viability in assay [6] was 20.5% (inactive). For the same molecule, the results for the viability decrease (inhibition) in assay [7] and in assay [8] were 157% (active) and 63.5% (active), respectively.

For the molecule `COc1ccc([C@@H]2Sc3ccccc3NC(=O)[C@@H]2O)cc1`, the nuclear beta-catenin stimulation in assay [1] (at 10 µM) was 7.8% (inactive); in assay [1] (stimulation, at 2 µM) it was 0.6%. The insulin secretion stimulation in assay [2] is 2.8% (inactive). Also, in assay [3], the viability decrease was 77.6% (active). The tube area decrease in assay [4] was 57.7% (active). Further, in assay [5], the GLP1 secretion stimulation was 2.6% (inactive). For the same molecule, the inhibition of viability in assay [6] was 96.6% (active). The viability decrease (inhibition) in assay [7] is 87.2% (active); in assay [8], 67.4% (active).

With `COc1ccnc2c1CCCCC2S(=O)c1nc2ccccc2[nH]1` (centres undefined), the nuclear beta-catenin stimulation in assay [1] (at 10 µM) is -0.3% (inactive); in assay [1] (stimulation, at 2 µM), 3%. Moreover, the insulin secretion stimulation in assay [2] is 1.6% (inactive). In addition, the viability decrease in assay [3] is -54.1% (inactive). Further, the tube area decrease in assay [4] is 13.2% (inactive). In assay [5], the GLP1 secretion stimulation is 9.2% (inactive). Moreover, in assay [6], the inhibition of viability was 27.5% (inactive). The viability decrease (inhibition) in assay [7] was 31.6% (inactive); in assay [8], 11.3% (inactive).

The record behind these values is PubChem BioAssay.
